Measurements from PubChem BioAssay.
Results with a measured potency or affinity are listed apart. The source made the active and inactive calls. The rule behind the calls is not given here.

Assay: cytotoxicity in OVCAR8 ovarian cancer cells, dose response, PAX8 project, cell-based, plate reader, dry powder samples (AID 743197)
Conditions: series mostly up to 35 µM; activity change, negative = cytotoxicity: at the top concentration

| SMILES | activity change, negative = cytotoxicity |
| --- | --- |
| C[C@@H]1CN([C@@H](C)CO)C(=O)Cc2cc(N(C)C)ccc2O[C@H]1CN(C)Cc1ccc(Oc2ccccc2)cc1 | 12.3% (inactive) |
| C[C@H](CO)N1C[C@H](C)[C@H](CN(C)Cc2ccc3c(c2)OCO3)Oc2ccc(NC(=O)Nc3cccc4ccccc34)cc2C1=O | 24.7% (inactive) |
| C[C@@H]1CCCCO[C@H](CN(C)Cc2ccc(C(F)(F)F)cc2)[C@H](C)CN([C@H](C)CO)C(=O)c2cc(NS(=O)(=O)c3ccc(F)cc3)ccc2O1 | 22.8% (inactive) |
| CN1c2ccc(-c3ccc(C#N)cc3)cc2[C@@H]2[C@@H](CCN2C(=O)NC2CCCCC2)[C@@H]1CO | 6.76% (inactive) |
| Cc1ccc(S(=O)(=O)N(C)C[C@H]2Oc3ccc(NC(=O)Nc4ccc(C(F)(F)F)cc4)cc3CC(=O)N([C@@H](C)CO)C[C@H]2C)cc1 | -1.82% (inactive) |
| CCCN(C)C[C@H]1OCCCC[C@@H](C)Oc2ccc(NC(=O)c3ccccc3)cc2C(=O)N([C@H](C)CO)C[C@H]1C | 12.3% (inactive) |
| C[C@@H]1CCCCO[C@H](CN(C)Cc2ccc(Cl)c(Cl)c2)[C@@H](C)CN([C@@H](C)CO)C(=O)c2cc(NS(=O)(=O)c3ccc(Cl)cc3)ccc2O1 | -10.8% (inactive) |
| C[C@H](CO)N1C[C@H](C)[C@H](CN(C)Cc2ccc(Cl)c(Cl)c2)Oc2c(NS(=O)(=O)c3ccc(Cl)cc3)cccc2C1=O | 7.26% (inactive) |
| C[C@@H]1CN([C@H](C)CO)C(=O)c2cc(NC(=O)Nc3ccc(C(F)(F)F)cc3)ccc2O[C@@H](C)CCCCO[C@H]1CN(C)C(=O)Nc1ccc(F)cc1 | 25.2% (inactive) |
| Cc1ccc(S(=O)(=O)Nc2ccc3c(c2)C(=O)N([C@@H](C)CO)C[C@H](C)[C@@H](CN(C)C(=O)Nc2ccc(C(F)(F)F)cc2)OCCCC[C@H](C)O3)cc1 | 20.4% (inactive) |
